Laboratory results as given in PubChem BioAssay AID1159580 (chemical genetic matrix, 2015).
Several values for one entry are separate records, joined by “and”; a condition that tells them apart may be missing. Equal values may be shown once. Screen size: about 5,500 compounds; about 2,000 (36%) were called active. Roughly 18% stayed inconclusive and do not appear here. Rule as the data show it: active = normalized growth mostly below about 0.91 (no sharp cut-off); inconclusive = no clear call, values can overlap the other calls; inactive = mostly above about 0.92. Some of the results follow.

Test: chemical genetic growth profiling, strain panel (AID 1159580);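 also: tested at 20 µM; growth read once vehicle control cultures reached saturation at 30 °C; 1 = growth at the plate median or of vehicle wells; lower values mean less growth of the strain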
Conditions: growth OD

Measured: normalized growth

O=C(O)c1cc(=O)c2ccc(Cl)cc2[nH]1
inactive: S. cerevisiae deletion strains, locus YJR043C, strain POL32, hits give low values 1.03 | S. cerevisiae deletion strains, locus YJR075W, strain HOC1, hits give low values 1.02 and 1 | S. cerevisiae deletion strains, locus YKL009W, strain mrt4, hits give low values 0.99 | S. cerevisiae deletion strains, locus YKL068W, hits give low values 0.995 | S. cerevisiae deletion strains, locus YKL085W, strain MDH1 (second series), hits give low values 0.982 | S. cerevisiae deletion strains, locus YKL085W, strain MDH1, hits give low values 0.982 | S. cerevisiae deletion strains, locus YKL160W, strain elf1, hits give low values 1.05 | S. cerevisiae deletion strains, locus YKL190W, strain CNB1, hits give low values 1.01 | S. cerevisiae deletion strains, locus YKR001C, strain vps1, hits give low values 0.998 | S. cerevisiae deletion strains, locus YKR026C, strain gcn3, hits give low values 1.01 | S. cerevisiae deletion strains, locus YKR091W, strain srl3, hits give low values 1.01 | S. cerevisiae deletion strains, locus YLL001W, strain dnm1, hits give low values 1.02 | S. cerevisiae deletion strains, locus YLL026W, hits give low values 1.02 | S. cerevisiae deletion strains, locus YLL041C, strain sdh2, hits give low values 1.03 | S. cerevisiae deletion strains, locus YLR027C, strain aat2, hits give low values 1.03 | S. cerevisiae deletion strains, locus YLR039C, strain RIC1, hits give low values 1.02 | S. cerevisiae deletion strains, locus YLR058C, strain SHM2, hits give low values 1.02 | S. cerevisiae deletion strains, locus YLR102C, strain apc9, hits give low values 0.986 | S. cerevisiae deletion strains, locus YLR221C, strain rsa3, hits give low values 0.988 | S. cerevisiae deletion strains, locus YLR258W, strain gsy2, hits give low values 1.03 | S. cerevisiae deletion strains, locus YLR262C, strain YPT6 (second series), hits give low values 1 | S. cerevisiae deletion strains, locus YLR262C, strain YPT6, hits give low values 1.05 | S. cerevisiae deletion strains, locus YLR268W, strain sec22, hits give low values 0.986 | S. cerevisiae deletion strains, locus YLR320W, strain mms22, hits give low values 1.01 | S. cerevisiae deletion strains, locus YLR330W, strain CHS5, hits give low values 1.01 | S. cerevisiae deletion strains, locus YLR342W, strain FKS1 (second series), hits give low values 0.957 | S. cerevisiae deletion strains, locus YLR342W, strain FKS1, hits give low values 1.02 | S. cerevisiae deletion strains, locus YLR357W, strain rsc2, hits give low values 1.02 | S. cerevisiae deletion strains, locus YLR370C, strain arc18, hits give low values 1.02 | S. cerevisiae deletion strains, locus YLR371W, strain rom2, hits give low values 0.984 | S. cerevisiae deletion strains, locus YLR384C, strain iki3, hits give low values 1.01 | S. cerevisiae deletion strains, locus YLR418C, strain cdc73, hits give low values 0.974 | S. cerevisiae deletion strains, locus YML016C, strain PPZ1, hits give low values 1.02 | S. cerevisiae deletion strains, locus YML032C, strain rad52, hits give low values 0.996 | S. cerevisiae deletion strains, locus YML120C, strain ndi1, hits give low values 1.01 | S. cerevisiae deletion strains, locus YML124C, strain tub3, hits give low values 0.998 | S. cerevisiae deletion strains, locus YMR058W, strain fet3, hits give low values 1.01 | S. cerevisiae deletion strains, locus YMR078C, strain ctf18, hits give low values 0.987 | S. cerevisiae deletion strains, locus YMR125W, strain sto1, hits give low values 1.01 | S. cerevisiae deletion strains, locus YMR129W, hits give low values 1.01 | S. cerevisiae deletion strains, locus YMR205C, strain PFK2, hits give low values 1.03 | S. cerevisiae deletion strains, locus YMR223W, strain ubp8, hits give low values 0.968 | S. cerevisiae deletion strains, locus YMR231W, strain pep5, hits give low values 1.01 | S. cerevisiae deletion strains, locus YMR263W, strain SAP30, hits give low values 1.03 | S. cerevisiae deletion strains, locus YMR307W, strain GAS1, hits give low values 0.978 | S. cerevisiae deletion strains, locus YNL067W, strain RPL9B, hits give low values 1.03 | S. cerevisiae deletion strains, locus YNL071W, strain lat1, hits give low values 1.01 | S. cerevisiae deletion strains, locus YNL128W, strain TEP1, hits give low values 1.03 | S. cerevisiae deletion strains, locus YNL153C, strain GIM3, hits give low values 1.04 | S. cerevisiae deletion strains, locus YNL175C, strain NOP13, hits give low values 1.01 | S. cerevisiae deletion strains, locus YNL197C, strain WHI3, hits give low values 1.02 | S. cerevisiae deletion strains, locus YNL209W, strain ssb2, hits give low values 1.01 | S. cerevisiae deletion strains, locus YNL224C, strain SQS1, hits give low values 1 | S. cerevisiae deletion strains, locus YNL233W, strain BNI4, hits give low values 1.03 | S. cerevisiae deletion strains, locus YNL248C, strain rpa49, hits give low values 1.08 | S. cerevisiae deletion strains, locus YNL250W, strain rad50, hits give low values 0.982 | S. cerevisiae deletion strains, locus YNL271C, strain bni1, hits give low values 0.992 | S. cerevisiae deletion strains, locus YNL298W, strain CLA4, hits give low values 0.999 | S. cerevisiae deletion strains, locus YNL307C, strain MCK1, hits give low values 0.988 | S. cerevisiae deletion strains, locus YNL322C, strain KRE1 (second series), hits give low values 1.06 | S. cerevisiae deletion strains, locus YNL322C, strain KRE1, hits give low values 1.01 and 1.02 | S. cerevisiae deletion strains, locus YNR049C, strain mso1, hits give low values 1 | S. cerevisiae deletion strains, locus YNR052C, strain pop2, hits give low values 0.99 | S. cerevisiae deletion strains, locus YOL006C, strain TOP1, hits give low values 1.11 | S. cerevisiae deletion strains, locus YOL012C, strain htz1 1.2 | S. cerevisiae deletion strains, locus YOL147C, strain pex11, hits give low values 0.994 | S. cerevisiae deletion strains, locus YOR001W, strain rrp6, hits give low values 0.96 | S. cerevisiae deletion strains, locus YOR061W, strain CKA2, hits give low values 1.01 | S. cerevisiae deletion strains, locus YOR069W, strain VPS5, hits give low values 1.01 | S. cerevisiae deletion strains, locus YOR070C, strain gyp1, hits give low values 1.01 | S. cerevisiae deletion strains, locus YOR080W, strain dia2, hits give low values 1 | S. cerevisiae deletion strains, locus YOR083W, strain WHI5 (second series), hits give low values 0.989 | S. cerevisiae deletion strains, locus YOR083W, strain WHI5, hits give low values 1.05 | S. cerevisiae deletion strains, locus YOR106W, strain vam3, hits give low values 1.05 | S. cerevisiae deletion strains, locus YOR136W, strain idh2, hits give low values 0.987 | S. cerevisiae deletion strains, locus YOR144C, strain elg1, hits give low values 0.984 | S. cerevisiae deletion strains, locus YOR184W, strain ser1, hits give low values 0.985 | S. cerevisiae deletion strains, locus YOR265W, strain rbl2, hits give low values 1 | S. cerevisiae deletion strains, locus YOR270C, strain vph1, hits give low values 1.04 | S. cerevisiae deletion strains, locus YOR290C, strain snf2, hits give low values 1.06 | S. cerevisiae deletion strains, locus YOR316C, strain cot1, hits give low values 0.994 | S. cerevisiae deletion strains, locus YPL051W, strain arl3, hits give low values 1.01 | S. cerevisiae deletion strains, locus YPL055C, strain LGE1, hits give low values 1.07 | S. cerevisiae deletion strains, locus YPL078C, strain atp4, hits give low values 1.06 | S. cerevisiae deletion strains, locus YPL106C, strain sse1, hits give low values 1.06 | S. cerevisiae deletion strains, locus YPL240C, strain hsp82, hits give low values 1.02 | S. cerevisiae deletion strains, locus YPL241C, strain CIN2, hits give low values 1.01 | S. cerevisiae deletion strains, locus YPR119W, strain clb2, hits give low values 0.989 | S. cerevisiae deletion strains, locus YPR141C, strain kar3, hits give low values 0.99 | S. cerevisiae deletion strains, locus YPR163C, strain tif3, hits give low values 0.986 | S. cerevisiae deletion strains, locus YPR167C, strain met16, hits give low values 0.989 | S. cerevisiae deletion strains, strain wtn01, hits give low values 0.98 | S. cerevisiae strains, strain wild type, hits give low values 1.02
